Among the data in PubChem BioAssay (Tox21) are Potency and outcome values, retold here.

Structures are written as SMILES. Unmarked numbers belong to inactive results. Records with an inconclusive call do not appear. Active and inactive are the calls of the source. Unless noted, the call rests on the fitted dose curve; in most records, active means well fitted curve in the direction sought with a large enough effect in the repeat runs; inconclusive means weak or mixed curves; inactive means no such curve, though single readings can be large; an effect the other way counts as inactive or inconclusive.

Test [1] is described as follows: qHTS assay to identify small molecule antagonists of the estrogen related receptor (ERR) signaling pathway from Tox21 library - cell viability counter screen (AID 1224834). Further: nearly all actives have a fitted effect of over 30% in size. The procedure, abridged: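 ERR reporter cells were plated 6 h before compound addition, then exposed to test compounds in DMSO for 17.5 h at 37 C. Viability was read as CellTiter-Fluor fluorescence after a 30-minute incubation at 37 C.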

For test [2], the target named is Luciferin 4-monooxygenase (Photinus pyralis) (UniProt P08659). Put plainly: qHTS assay to identify small molecule inhibitors of firefly luciferase (AID 1224835). Further: nearly all actives have a fitted effect of over 25% in size. Further: potency means the concentration at half of the fitted maximal effect. Summed up:
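Quantitative HTS format; KM concentrations of both substrates. Purified P. pyralis FLuc activity quantified from luminescence images.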

Test [3] can be described thus: qHTS assay to identify small molecule agonists of the constitutive androstane receptor (CAR) signaling pathway - cell viability counter screen (AID 1224836). Further: series mostly up to about 92 µM; nearly all actives have a fitted effect of over 45% in size. Summed up:
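Counter screen multiplexed with the CAR reporter readout: HepG2 cells co-transfected with hCAR and the CYP2B6-2.2kb construct receive a 15-concentration compound series and 0.75 uM PK11195 (final), then CellTiter-Fluor fluorescence is read after 23 h.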
(In general: In qHTS, concentration-response curves come from the screen itself.)

Test [4] is described as follows: qHTS assay to identify small molecule antagonists of the constitutive androstane receptor (CAR) signaling pathway - cell viability counter screen (AID 1224837). Further: series mostly up to about 92 µM; nearly all actives have a fitted effect of over 45% in size. Summed up:
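HepG2 cells stably expressing hCAR and a CYP2B6-2.2kb reporter were plated and pre-incubated 4 hr at 37 C/5% CO2, then given compounds at 15 concentrations plus 50 nM CITCO (final). After 23 hr, viability was read by CellTiter-Fluor fluorescence.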

Test [5] has as its target Nuclear receptor subfamily 1 group I member 3 (Homo sapiens) (UniProt Q14994). Put plainly: qHTS assay to identify small molecule antagonists of the constitutive androstane receptor (CAR) signaling pathway (AID 1224838). Further: nearly all actives have a fitted effect of over 40% in size. The procedure, abridged:
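HepG2 cells stably co-transfected with hCAR and a CYP2B6-2.2kb luciferase reporter were seeded 4 h before compound addition at 15 concentrations. Cells were stimulated with 50 nM CITCO (final) for 24 h at 37 C; luciferase luminescence was then read.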

Test [6] has the same target. In words: qHTS assay to identify small molecule agonists of the constitutive androstane receptor (CAR) signaling pathway (AID 1224839). Further: series mostly up to about 92 µM; nearly all actives have a fitted effect of over 15% in size. Summed up: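 A 15-concentration quantitative screen uses HepG2 cells co-transfected stably with human CAR and CYP2B6-2.2kb reporter. Treatment lasts 24 h with 0.75 uM PK11195 final present; ONE-Glo luminescence is the signal.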
Test [7] in a line: qHTS assay to identify small molecule antagonists of the estrogen related receptor signaling pathway with the pleiotropic PPARgamma coactivator (PGC) from Tox21 10K library - cell viability counter screen (AID 1224840; active means well fitted cell-killing curve with a large enough effect in the repeat runs, not every such curve was filed as active; further: nearly all actives have a fitted effect of over 40% in size). Summed up:
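PGC/ERR cells were seeded at 2,000 cells/well and left 6 hours at 37 C/5% CO2 before pin-tool addition of compounds in DMSO. After 17.5 hours at 37 C, CellTiter-Fluor was added and fluorescence read 30 minutes later.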

Test [8] concerns the target Thyrotropin receptor (Homo sapiens) (UniProt P16473). Put plainly: qHTS assay to identify small molecule agonists of the thyroid stimulating hormone receptor (TSHR) signaling pathway (AID 1224843; calls by dose curve; further: nearly all actives have a fitted effect of over 45% in size). Summed up:
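TSHR-expressing HEK293 cells (800 per well) were exposed to compounds for 30 min at room temperature. cAMP was then detected by HTRF competition with cAMP-d2 and anti-cAMP cryptate, read after 1 h at room temperature. Fifteen concentrations, triplicate.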

A short description of test [9]: qHTS assay to identify small molecule agonists of the hypoxia (HIF-1) signaling pathway - cell viability counter screen (AID 1224844; calls by dose curve; further: nearly all actives have a fitted effect of over 50% in size). The procedure, abridged:
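HRE-bla ME-180 cells in medium with 0.5% dialyzed FBS were preincubated 5 hrs at 37C, exposed to compounds for 17 hrs, then viability was read as CellTiter-Glo luminescence after 30 min at room temperature, in the reporter wells.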

The nature of test [10]: qHTS assay to identify small molecule agonists of H2AX - cell viability counter screen (AID 1224847; calls by dose curve; further: top concentration of the series differs between compounds; nearly all actives have a fitted effect of over 30% in size). Summed up: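 We seed wild-type CHO-K1 cells overnight, treat them for 3 hr at 37C with compounds in 15-concentration series, and quantify remaining viability by CellTiter-Glo luminescence.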
Test [11] can be described thus: qHTS RealTime-Glo MT Cell Viability Assay in HepG2 cells - 24 hour (AID 1224867). Further: nearly all actives have a fitted effect of over 50% in size. The procedure, abridged:
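Real-time, nonlytic viability: 600 HepG2 cells/well mixed with NanoLuc enzyme plus prosubstrate; 5 h settle, compound (DMSO) added by pintool; luminescence monitored over 40 h at 37 C.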

A short description of test [12]: qHTS RealTime-Glo MT Cell Viability Assay in HEK293 cells - 32 hour (AID 1224868). Further: top concentration of the series differs between compounds; nearly all actives have a fitted effect of over 50% in size. Summed up:
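Cells + reagent dispensed (600 cells/well, HEK293) → 5 h at 37 C/5% CO2 → 23 nL compound in DMSO pinned → 40 h at 37 C → luminescence read at 0, 8, 16, 24, 32, 40 h.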

The nature of test [13]: A CellTox Green Cytotoxicity Assay to monitor cytotoxicity in HEK293 cells - 0 hour (AID 1224869). Further: nearly all actives have a fitted effect of over 50% in size. The procedure, abridged:
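HEK293 cells premixed with CellTox Green dye were seeded at 600 cells/well and left 5 h at 37 C/5% CO2 before pin transfer of 23 nL compound in DMSO. Fluorescence from dye bound to dead-cell DNA was read during 40 h treatment.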

Test [14] in a line: qHTS RealTime-Glo MT Cell Viability Assay in HepG2 cells - 40 hour (AID 1224870). Further: nearly all actives have a fitted effect of over 50% in size. The procedure, abridged: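 HepG2 cells mixed with RealTime-Glo MT reagents (NanoLuc plus cell-permeant prosubstrate) were seeded at 600 cells/well, incubated 5 h at 37 C/5% CO2, then pinned with compounds in DMSO; nonlytic luminescence tracked viability during 40 h treatment.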
Test [15] is described as follows: qHTS assay to identify small molecule agonists of H2AX (AID 1224845; active means well fitted activation curve with a large enough effect in the signal ratio in the repeat runs, not every such curve was filed as active; the % refers to the signal ratio). Summed up:
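Wild-type CHO-K1 cells plated overnight, then exposed 3 hr at 37C to compounds at 15 concentrations (0.76% DMSO). Lysed, then HTRF anti-pH2AX(S139)-cryptate/anti-H2AX-d2 detection after 24 hr at room temperature; emissions 665 and 620 nm.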

The nature of test [16]: qHTS assay to identify small molecule agonists of the hypoxia (HIF-1) signaling pathway (AID 1224846; active means well fitted activation curve with a large enough effect in the signal ratio in the repeat runs, not every such curve was filed as active; the % refers to the signal ratio). The procedure, abridged: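 HRE-bla ME-180 cells (beta-lactamase reporter under hypoxia response element) were plated at 2,000 cells/well in medium with 0.5% dialyzed FBS, rested 5 hrs, then given compounds in DMSO for 17 hrs at 37C, 5% CO2. Reporter induction was read with CCF4-AM FRET substrate.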

Luciferin 4-monooxygenase (Photinus pyralis), sequence (P08659 whole entry, looked up): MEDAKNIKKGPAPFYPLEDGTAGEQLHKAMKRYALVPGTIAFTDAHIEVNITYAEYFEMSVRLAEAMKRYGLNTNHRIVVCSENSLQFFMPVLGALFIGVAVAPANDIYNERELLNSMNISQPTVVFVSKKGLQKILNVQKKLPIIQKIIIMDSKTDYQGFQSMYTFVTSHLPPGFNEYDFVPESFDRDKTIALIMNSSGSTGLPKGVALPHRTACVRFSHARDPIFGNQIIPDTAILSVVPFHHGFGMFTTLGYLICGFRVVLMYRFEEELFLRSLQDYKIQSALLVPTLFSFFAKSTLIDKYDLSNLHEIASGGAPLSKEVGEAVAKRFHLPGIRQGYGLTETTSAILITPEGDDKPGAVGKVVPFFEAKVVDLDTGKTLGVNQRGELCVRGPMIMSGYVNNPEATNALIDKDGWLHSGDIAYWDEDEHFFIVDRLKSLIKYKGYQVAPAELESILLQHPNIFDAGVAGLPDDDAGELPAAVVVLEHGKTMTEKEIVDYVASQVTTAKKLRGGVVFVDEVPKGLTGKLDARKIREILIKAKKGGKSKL
Nuclear receptor subfamily 1 group I member 3 (Homo sapiens), sequence (Q14994 whole entry, looked up): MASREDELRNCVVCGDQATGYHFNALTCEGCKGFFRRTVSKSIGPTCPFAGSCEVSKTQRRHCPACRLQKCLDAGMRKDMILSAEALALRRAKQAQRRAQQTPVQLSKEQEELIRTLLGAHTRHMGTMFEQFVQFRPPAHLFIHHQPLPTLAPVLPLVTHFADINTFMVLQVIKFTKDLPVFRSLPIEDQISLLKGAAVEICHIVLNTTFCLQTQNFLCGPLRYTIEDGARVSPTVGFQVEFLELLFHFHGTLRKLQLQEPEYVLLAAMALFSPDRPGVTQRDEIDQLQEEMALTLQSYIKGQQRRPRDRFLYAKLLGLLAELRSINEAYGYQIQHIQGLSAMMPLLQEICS
Thyrotropin receptor (Homo sapiens), sequence (P16473 whole entry, looked up): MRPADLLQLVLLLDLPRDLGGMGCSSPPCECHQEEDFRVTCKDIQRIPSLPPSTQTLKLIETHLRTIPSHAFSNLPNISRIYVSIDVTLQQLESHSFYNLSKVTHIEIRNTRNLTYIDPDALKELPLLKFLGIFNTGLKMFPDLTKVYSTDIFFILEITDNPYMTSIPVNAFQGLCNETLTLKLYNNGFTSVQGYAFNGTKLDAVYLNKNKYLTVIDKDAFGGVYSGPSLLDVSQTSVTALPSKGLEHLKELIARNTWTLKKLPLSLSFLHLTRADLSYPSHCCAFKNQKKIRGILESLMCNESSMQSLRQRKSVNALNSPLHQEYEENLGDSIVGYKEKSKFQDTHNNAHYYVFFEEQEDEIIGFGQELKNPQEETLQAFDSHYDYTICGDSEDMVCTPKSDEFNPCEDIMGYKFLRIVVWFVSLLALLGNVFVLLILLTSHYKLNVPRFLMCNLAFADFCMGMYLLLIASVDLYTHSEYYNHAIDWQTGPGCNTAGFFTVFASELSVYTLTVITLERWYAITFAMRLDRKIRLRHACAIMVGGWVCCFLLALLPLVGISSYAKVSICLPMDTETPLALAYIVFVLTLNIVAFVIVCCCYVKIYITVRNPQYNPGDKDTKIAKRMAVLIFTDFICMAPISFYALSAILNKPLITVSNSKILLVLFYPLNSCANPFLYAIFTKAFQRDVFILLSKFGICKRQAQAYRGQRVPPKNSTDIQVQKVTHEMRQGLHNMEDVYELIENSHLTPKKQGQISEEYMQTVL

Regarding `CN(C)[C@@H]1C(=O)C(C(=O)NCN2CCCC2)=C(O)[C@@]2(O)C(=O)C3=C(O)c4c(O)cccc4[C@@](C)(O)C3C[C@@H]12` (some centres not stated), the Potency result in test [1], in test [2], in [5], in test [6], in [8] and in test [9] was “inactive” in each case. The Potency entry in test [12] and in [14] was “inactive” throughout. Moreover, the result in test [3], in test [4], in test [7], in [10], in test [11] and in test [13] was inactive.

As for `CC(C)(C)OC(=O)c1cccc(N)c1`, the Potency result in test [1], in [5], in test [6], in test [8], in test [9] and in [15] was “inactive” in each case. Further, the Potency entry in test [12] and in [14] was “inactive” throughout. The Potency in [2] is 57.9 µM (active). Moreover, the compound was classed as inactive in test [3], in test [4], in [7], in test [16], in test [10] and in test [11]. In [13], the call was inactive.

As to `COc1cccc(OC)c1C(=O)N[C@@H]1C(=O)N2[C@@H]1SC(C)(C)[C@@H]2C(=O)O`, the Potency result in test [1], in [2], in test [5], in test [6], in test [8] and in test [9] was “inactive” in each case. Moreover, the Potency entry in test [15], in test [12] and in test [14] was “inactive” each time. The result in test [3], in [4], in test [7], in test [16], in test [10] and in [11] was inactive. For the same compound, the result in test [13] was inactive.

Turning to `CC(CC=O)CC(C)(C)C` (configuration not stated), the Potency entry in [1], in test [2], in [5], in [6], in [8] and in test [15] was “inactive” throughout. In addition, the Potency result in [12] and in test [14] was “inactive” in each case. Moreover, the compound was called inactive in test [3], in [4], in test [7], in test [16], in [10] and in test [11]. Further, the compound was called inactive in [13].

As to `CC1=CCC(O)(C(C)C)CC1` (configuration not stated), the Potency result in test [1], in test [2], in test [5], in [6], in [8] and in test [9] was “inactive” in each case. The Potency entry in test [12] and in test [14] was “inactive” throughout. Moreover, the compound was called inactive in test [3], in [4], in test [7], in [10], in test [11] and in test [13].

In the case of `O=C(c1ccccc1)C1(O)CCCCC1`, the Potency result in test [1], in [2], in [5], in test [6], in test [8] and in test [9] was “inactive” throughout. Also, the Potency result in test [15], in test [12] and in test [14] was “inactive” throughout. In addition, the result in [3], in test [4], in test [7], in test [16], in test [10] and in test [11] was inactive. For the same compound, in test [13], the call was inactive.

Regarding `CC(=O)N1C[C@H](O)C[C@H]1C(=O)O`, the Potency entry in test [1], in test [2], in test [5], in test [6], in [8] and in [9] was “inactive” each time. The Potency entry in [12] and in test [14] was “inactive” each time. Further, the compound was called inactive in test [3], in [4], in test [7], in test [16], in test [10] and in [11]. In addition, the compound was classed as inactive in test [13].

Consider `CC(C)CC(C)(N)C#N` (configuration not stated), for which the Potency entry in [1], in test [2], in test [5], in [6], in test [9] and in [15] was “inactive” throughout. Moreover, the Potency result in test [12] and in test [14] was “inactive” each time. In addition, the outcome in test [3], in [4], in test [7], in [16], in test [10] and in test [11] was inactive. For the same compound, the compound was called inactive in test [13].

Consider `CN(C)CCN(C)CCN(C)C`, for which the Potency entry in test [1], in [2], in test [5], in test [6], in [8] and in [9] was “inactive” in each case. Further, the Potency entry in test [15], in [12] and in test [14] was “inactive” in each case. The outcome in [3], in test [4], in [7], in [16], in test [10] and in test [11] was inactive. For the same compound, the compound was classed as inactive in [13].
